This is a sample that favours compounds with a hit; in the whole collection about 12% have one here.
NS1 function inh – blocks influenza NS1 protein function. 0.4% of 270,000 active. Potency, µM (top dose mostly 46.1 µM), for inactives: top-dose activity, positive = more growth. AID 2326; also: potency is read from the fitted curve at half-maximal effect; actives are rising curves; nearly all actives have a fitted effect of over 50% in size
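OD600 was taken as the measure of yeast growth restored by compound in an NS1-expressing S. cerevisiae strain. Cells had been washed out of glucose medium and diluted 1:100 into galactose -URA medium, pH 6.0.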
Shiga inhibitor – Shiga toxin inhibition. inhibition, % at 38.7 µM. 9.2% of 290,000 active. AID 2315. Vero cells, Shiga toxin protein synthesis inhibition reporter; in the data active = inhibition mostly above about 28%, no sharp cut-off; inactive = mostly below about 43%; also: 0% is about no effect
SARS PLpro yeast – inhibitors of SARS-CoV papain-like protease in yeast. S. cerevisiae expressing SARS-CoV PLpro, growth rescue. Potency, µM (series often up to 32.9 µM), for inactives: top-dose activity, positive = growth rescue, most hits filed as activators. 0.19% of 330,000 active; also: potency is read from the fitted curve at half-maximal effect; 0% is about no effect; nearly all actives have a fitted effect of over 55% in size
CHX counter – counter-screen for Shiga toxin inhibitors: cycloheximide protein synthesis inhibition | max response, % | 12% of 300,000 active | cell reporter, cycloheximide protein synthesis inhibition counterscreen | AID 2314; in the data active = max response mostly above about 13%, no sharp cut-off; inactive = mostly below about 14%; also: read at 38.3 µM for the half of the compounds with a filed dose; 0% is about no effect
Numbers without * were called inactive. Unless noted, calls follow the shape of the full dose curve.

CC(C)(C)c1ccc2c(c1)N(CC(=O)N1CCCC1)C(=O)CO2 was read as NS1 function inh 4%, Shiga inhibitor -24, SARS PLpro yeast 1% and CHX counter 0.
CC(=O)c1cccc(NC(=S)Nc2cccc3ccccc23)c1 was read as NS1 function inh -8%, Shiga inhibitor 83*, SARS PLpro yeast inconclusive and CHX counter 44*.
`O=C1CCC(C(=O)Nc2cccc(Br)c2)N1` (stereo not drawn) gave NS1 function inh -1%, Shiga inhibitor -11, SARS PLpro yeast -2% and CHX counter -2.
Screening NC1=C(Br)C(=O)c2ccccc2C1=O returned NS1 function inh -49%, Shiga inhibitor 81*, SARS PLpro yeast -6% and CHX counter 31*.
c1ccc(N2CCOCCOCCOCCOCC2)cc1 was read as NS1 function inh 1%, Shiga inhibitor 4, SARS PLpro yeast 0% and CHX counter 2.
CCOc1ccccc1CNc1ncnc2ccc(-c3c(C)noc3C)cc12 was read as Shiga inhibitor 52, SARS PLpro yeast -8% and CHX counter 30*.
For CCCOc1cccc(NC(=O)OC2CCN(C)CC2)c1 the results were NS1 function inh 2%, Shiga inhibitor 10, SARS PLpro yeast 22% and CHX counter 3.
CC1CCCN(CCCNC(=O)c2ccc(CS(=O)(=O)c3c(Cl)cccc3Cl)o2)C1 (stereo not drawn) was read as NS1 function inh -1%, Shiga inhibitor -15, SARS PLpro yeast -5% and CHX counter -9.
`Cc1cccnc1Nc1nc(-c2ccccc2)cs1` gave NS1 function inh -89%, Shiga inhibitor 104*, SARS PLpro yeast 5% and CHX counter 67*.
`CCOc1ccc(CCNC(=O)COC(=O)c2ccc3c(c2)OCCO3)cc1OCC` gave SARS PLpro yeast 4%.
Screening O=C(CSc1ncccn1)N/N=C/c1ccc(OC2CSC2)cc1 returned Shiga inhibitor 24, SARS PLpro yeast 0% and CHX counter 12.
For O=C(NC(=S)NNC(=O)c1ccco1)c1ccc(F)cc1 the results were NS1 function inh -88%, Shiga inhibitor active, SARS PLpro yeast -7% and CHX counter 24*.
`CCN(CCO)Cc1csc2ccc(C(C)(C)C)cc12` gave NS1 function inh -3%, Shiga inhibitor -2, SARS PLpro yeast 8% and CHX counter -1.
Screening Nc1c([N+](=O)[O-])cnnc1-c1ccccc1 returned NS1 function inh -1%, Shiga inhibitor 16, SARS PLpro yeast 1% and CHX counter -1.
Screening Cc1cccc(C)c1NC(=O)C1CCN(S(C)(=O)=O)CC1 returned NS1 function inh 17%, Shiga inhibitor -7, SARS PLpro yeast -1% and CHX counter -2.
`CCCOc1ccc(/C=N/NC(=S)Nc2ccccc2[N+](=O)[O-])c(O)c1` gave NS1 function inh 21%, Shiga inhibitor 75*, SARS PLpro yeast 10µM* and CHX counter 93*.
Cc1cccc(NC(=S)N2CCC(NC(=O)c3cccc(F)c3)CC2)c1 was read as NS1 function inh -13%, Shiga inhibitor -9, SARS PLpro yeast -8% and CHX counter -2.
`CNC(=O)Nc1ccc2nc(C)oc2c1` gave NS1 function inh -1%, Shiga inhibitor 5, SARS PLpro yeast 0% and CHX counter 5.
`C/C(CC(=O)Nc1ccc2c(c1)OCO2)=N\NC(=O)c1ccc(N)cc1` gave NS1 function inh 3%, Shiga inhibitor 53*, SARS PLpro yeast 1% and CHX counter 22*.
`O=C(Cn1ccc([N+](=O)[O-])n1)Nc1nc2ccccc2s1` gave Shiga inhibitor 86*, SARS PLpro yeast -4% and CHX counter 26.
For COc1ccc2oc(=N)c(C(=O)Nc3ccc(Cl)cc3)cc2c1 the results were NS1 function inh -5%, SARS PLpro yeast inconclusive and CHX counter -4.
COc1ccc(C(=O)Nc2ccc3c(c2)OCCO3)cc1 was read as NS1 function inh -7%, Shiga inhibitor 9, SARS PLpro yeast -5% and CHX counter 15*.
`O=C1CCC(C(=O)N2CCSCC2)CN1CCc1cccc(F)c1` (stereo not drawn) gave NS1 function inh 9%, Shiga inhibitor 16, SARS PLpro yeast 13% and CHX counter 15*.
Screening CCOC(=O)c1c(C)[nH]c(C(=O)CSc2nccc(C)n2)c1C returned NS1 function inh 10%, Shiga inhibitor 87*, SARS PLpro yeast 1% and CHX counter 37*.
Screening O=C(Nc1nnc(-c2ccccc2)o1)Nc1ccc(F)cc1F returned NS1 function inh 0%, Shiga inhibitor 10, SARS PLpro yeast 0% and CHX counter 2.
O=C(Cn1cnc2c(oc3ccccc32)c1=O)NCc1ccccc1 was read as NS1 function inh 7%, Shiga inhibitor 17, SARS PLpro yeast -3% and CHX counter 2.
Fc1cc2[nH]c(=S)[nH]c2c(Br)c1N1CCSCC1 was read as NS1 function inh 9%, Shiga inhibitor 47, SARS PLpro yeast -3% and CHX counter 9.2*.
Screening Cc1cccc(NC(=O)Nc2ccccc2[N+](=O)[O-])n1 returned NS1 function inh -9%, Shiga inhibitor 14, SARS PLpro yeast -2% and CHX counter 24*.
Screening O=[N+]([O-])c1ccc2nc(/C=C/c3ccc(Cl)cc3)[nH]c2c1 returned NS1 function inh -110%, Shiga inhibitor 153*, SARS PLpro yeast -29% and CHX counter 60*.
CCOc1ccccc1N(CC(=O)Nc1cccnc1)S(C)(=O)=O was read as NS1 function inh -4%, Shiga inhibitor 19, SARS PLpro yeast 2% and CHX counter -2.
Screening COc1ccc(-c2c(NC(=O)c3ccco3)oc3ccccc3c2=O)cc1 returned NS1 function inh 14%, Shiga inhibitor 20, SARS PLpro yeast -4% and CHX counter 7.
`CC(=O)c1ccc(OCCCC(=O)Nc2ccc3c(c2)OCCO3)cc1` gave SARS PLpro yeast 0%.
For O=C(CCCN1C(=O)CCC1=O)Nc1ccc2c(c1)OCCO2 the results were NS1 function inh 1%, Shiga inhibitor 92*, SARS PLpro yeast 6% and CHX counter 22*.
For O=C(/C=C/c1ccco1)Nc1ccc(C(=O)N2CCOCC2)cc1 the results were NS1 function inh 9%, Shiga inhibitor 26, SARS PLpro yeast -12% and CHX counter 12.
For Cc1ccc(NC(=O)c2ccccc2)cc1OC(=O)c1ccccc1 the results were NS1 function inh 2%, Shiga inhibitor -3, SARS PLpro yeast -3% and CHX counter 13*.
Screening Nc1c(C(=O)c2ccc(Cl)cc2)oc2ccccc12 returned NS1 function inh 10%, Shiga inhibitor 65*, SARS PLpro yeast -6% and CHX counter 32*.
Cc1ccc2c(c1)cc(CN(Cc1cccnc1)C(=O)NCc1ccccc1)c1nnnn12 was read as NS1 function inh -22%, Shiga inhibitor 11, SARS PLpro yeast 2% and CHX counter -2.
`Cc1ccc(NC(=O)NCCN2CCCCC2)cc1` gave NS1 function inh 1%, Shiga inhibitor -2, SARS PLpro yeast -1% and CHX counter 8.8*.

Compound activity: PubChem, National Center for Advancing Translational Sciences (NCATS)
